# Measurements taken from PubChem BioAssay (Tox21).
# “And” between values parts separate entries of the source, which are not always exact repeats. Equal entries are not always repeated. Records with an inconclusive call do not appear. Entries that show only a call come without a potency. The source made the active and inactive calls. Unless noted, the call rests on the fitted dose curve; in most records, active means well fitted curve in the direction sought with a large enough effect in the repeat runs; inconclusive means weak or mixed curves; inactive means no such curve, though single readings can be large; an effect the other way counts as inactive or inconclusive.
# Columns and labels:
# [1] = qHTS assay to identify small molecule antagonists of the peroxisome proliferator-activated receptor delta (PPARd) signaling pathway - cell viability counter screen (AID 743213); further: nearly all actives have a fitted effect of over 50% in size; further: potency means the concentration at half of the fitted maximal effect
# Procedure, shortened: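 Viability counter-screen, qHTS format: PPARd-bla HEK293H, L165041 300 nM final, 17 h compound exposure at 37 C, CellTiter-Glo luminescence after 30 min RT.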
# [2] = target: Peroxisome proliferator-activated receptor delta (Homo sapiens) (UniProt Q03181); assay: qHTS assay to identify small molecule antagonists of the peroxisome proliferator-activated receptor delta (PPARd) signaling pathway (AID 743215; active means well fitted inhibition curve with a large enough effect in the signal ratio in the repeat runs, not every such curve was filed as active; the % refers to the signal ratio;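 further: cells stimulated with agonist L165041 at 300 nM final during compound exposure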; further: potency means the concentration at half of the fitted maximal effect)
# Chain of Peroxisome proliferator-activated receptor delta (Homo sapiens) (Q03181 whole entry, looked up): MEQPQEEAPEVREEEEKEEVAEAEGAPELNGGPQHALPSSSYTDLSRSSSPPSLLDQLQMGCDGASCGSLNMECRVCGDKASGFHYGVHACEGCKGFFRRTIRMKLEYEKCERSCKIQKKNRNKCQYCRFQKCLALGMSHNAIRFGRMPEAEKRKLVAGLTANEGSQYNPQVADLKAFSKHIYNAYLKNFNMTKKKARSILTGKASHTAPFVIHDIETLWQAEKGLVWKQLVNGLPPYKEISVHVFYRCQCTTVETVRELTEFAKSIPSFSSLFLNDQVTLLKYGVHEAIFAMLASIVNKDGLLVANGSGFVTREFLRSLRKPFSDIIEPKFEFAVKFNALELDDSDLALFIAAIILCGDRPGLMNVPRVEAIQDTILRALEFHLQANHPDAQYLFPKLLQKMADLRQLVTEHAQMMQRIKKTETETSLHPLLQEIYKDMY
# Procedure, shortened: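 Here, a reporter line (HEK293H, beta-lactamase under a UAS) measures PPARd signaling. Compounds are tested against agonist L165041 at 300 nM final concentration over 17 h at 37 C, with fluorescence read after substrate.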
# [3] = qHTS assay to identify small molecule agonists of the vitamin D receptor (VDR) signaling pathway - cell viability counter screen (AID 743224); further: nearly all actives have a fitted effect of over 50% in size; further: potency means the concentration at half of the fitted maximal effect
# Procedure, shortened: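 CellTiter-Glo viability readout on VDR-bla cells, measured after 16 h of compound treatment at 37C in the same wells.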
# [4] = target: Bile acid receptor (Homo sapiens) (UniProt Q96RI1); assay: qHTS assay to identify small molecule antagonists of the farnesoid-X-receptor (FXR) signaling pathway (AID 743217; active means well fitted inhibition curve with a large enough effect in the signal ratio in the repeat runs, not every such curve was filed as active; the % refers to the signal ratio; further: potency means the concentration at half of the fitted maximal effect)
# Chain of Bile acid receptor (Homo sapiens) (Q96RI1 whole entry, looked up): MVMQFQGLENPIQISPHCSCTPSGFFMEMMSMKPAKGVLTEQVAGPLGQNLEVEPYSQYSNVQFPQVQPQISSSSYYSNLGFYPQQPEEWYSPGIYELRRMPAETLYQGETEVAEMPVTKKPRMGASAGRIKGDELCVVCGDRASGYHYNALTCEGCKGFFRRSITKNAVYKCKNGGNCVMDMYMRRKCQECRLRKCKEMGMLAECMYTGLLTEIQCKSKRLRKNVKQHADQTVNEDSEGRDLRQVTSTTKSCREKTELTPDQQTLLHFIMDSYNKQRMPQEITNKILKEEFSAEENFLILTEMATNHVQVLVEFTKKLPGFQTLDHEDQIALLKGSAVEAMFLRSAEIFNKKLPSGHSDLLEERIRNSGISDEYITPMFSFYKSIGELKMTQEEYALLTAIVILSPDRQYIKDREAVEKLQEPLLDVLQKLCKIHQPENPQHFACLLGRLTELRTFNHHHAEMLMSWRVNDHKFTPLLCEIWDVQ
# Procedure, shortened: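 Test compounds are pin-transferred onto FXR-bla HEK 293T cells, then chenodeoxycholic acid is added at 50 uM final. After 16 h at 37 °C, LiveBLAzer B/G substrate is applied for 2 h at room temperature and fluorescence read.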
# [5] = qHTS assay to identify small molecule agonists of the farnesoid-X-receptor (FXR) signaling pathway - cell viability counter screen (AID 743218); further: nearly all actives have a fitted effect of over 45% in size; further: potency means the concentration at half of the fitted maximal effect
# Procedure, shortened: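 Quantitative HTS counter screen measuring ATP-based viability via CellTiter-Glo luminescence in HEK 293T cells carrying a UAS-driven beta-lactamase reporter, after 16 h compound exposure at 37 C.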
# [6] = target: Bile acid receptor (Homo sapiens) (UniProt Q96RI1); assay: qHTS assay to identify small molecule agonists of the farnesoid-X-receptor (FXR) signaling pathway (AID 743220; active means well fitted activation curve with a large enough effect in the signal ratio in the repeat runs, not every such curve was filed as active; the % refers to the signal ratio)
# Procedure, shortened: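 FXR-UAS-bla HEK 293T cells carrying a UAS-driven beta-lactamase reporter were plated for 5 h at 37C/5% CO2, then exposed to DMSO-dissolved Tox21 10K compounds for 16 h at 37C. A LiveBLAzer B/G FRET substrate was loaded for 2 h at room temperature before fluorescence reading.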
# [7] = qHTS assay to identify small molecule antagonists of the farnesoid-X-receptor (FXR) signaling pathway - cell viability counter screen (AID 743221; active means well fitted cell-killing curve with a large enough effect in the repeat runs, not every such curve was filed as active; further: nearly all actives have a fitted effect of over 50% in size; further: potency means the concentration at half of the fitted maximal effect)
# Procedure, shortened: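 Compound effects on cell number were measured as CellTiter-Glo luminescence in HEK 293T cells expressing FXR-UAS-bla, after 16 h at 37 C with 50 uM CDCA (final).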
# [8] = target: Vitamin D3 receptor (Homo sapiens) (UniProt P11473); assay: qHTS assay to identify small molecule antagonists of the vitamin D receptor (VDR) signaling pathway (AID 743223; active means well fitted inhibition curve with a large enough effect in the signal ratio in the repeat runs, not every such curve was filed as active; the % refers to the signal ratio; further: potency means the concentration at half of the fitted maximal effect)
# Chain of Vitamin D3 receptor (Homo sapiens) (P11473 whole entry, looked up): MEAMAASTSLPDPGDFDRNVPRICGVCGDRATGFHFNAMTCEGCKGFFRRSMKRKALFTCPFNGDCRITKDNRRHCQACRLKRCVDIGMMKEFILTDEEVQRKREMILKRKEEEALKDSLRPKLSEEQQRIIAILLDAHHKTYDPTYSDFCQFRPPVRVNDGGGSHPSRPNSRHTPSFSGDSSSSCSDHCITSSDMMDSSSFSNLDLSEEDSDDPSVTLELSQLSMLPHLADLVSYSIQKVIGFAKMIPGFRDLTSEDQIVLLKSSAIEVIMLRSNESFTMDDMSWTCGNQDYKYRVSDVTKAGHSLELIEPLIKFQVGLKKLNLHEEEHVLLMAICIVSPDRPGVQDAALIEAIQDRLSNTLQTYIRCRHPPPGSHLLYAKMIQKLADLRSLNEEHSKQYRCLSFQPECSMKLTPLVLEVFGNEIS
# Procedure, shortened: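 Beta-lactamase activity in VDR-bla cells is measured by FRET substrate fluorescence (2 h, room temperature) after cells spend 16 h at 37C with test compound and 3 nM final 1alpha,25-dihydroxyvitamin D3.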
# [9] = target: Vitamin D3 receptor (Homo sapiens) (UniProt P11473); assay: qHTS assay to identify small molecule agonists of the vitamin D receptor (VDR) signaling pathway (AID 743222; calls by dose curve; further: potency means the concentration at half of the fitted maximal effect)
# Procedure, shortened: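 Tox21 cell reporter format: VDR-bla line, 16 h compound exposure in 5% CO2 at 37C, then fluorescence intensity after 2 h with LiveBLAzer B/G FRET substrate.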
structure (smiles),measurement,setting,value
Clc1ccc(CO/N=C(\Cn2ccnc2)c2ccc(Cl)cc2Cl)c(Cl)c1,Potency,[1],inactive
same,Potency,[2],inactive
same,Potency,[3],inactive
Fc1cccc(Cl)c1CCl,Potency,[1],inactive
same,Potency,[2],inactive
same,Potency,[4],inactive
same,Potency,[5],inactive
same,outcome,[6],inactive
same,Potency,[7],inactive
same,Potency,[3],inactive
Oc1ccc(C2(c3ccc(O)cc3)c3ccccc3-c3ccccc32)cc1,Potency,[1],13.8 µM (active)
same,Potency,[2],11 µM (active)
same,Potency,[5],54.9 µM (active)
CC(=O)/C=C/c1ccc2c(c1)OCO2,Potency,[1],inactive
same,Potency,[2],43.9 µM (active)
same,Potency,[5],inactive
same,outcome,[6],inactive
same,Potency,[7],inactive
same,Potency,[3],inactive
CC(C)OC(=S)S,Potency,[1],inactive
same,Potency,[4],inactive
same,Potency,[5],inactive
CC(=O)OC1(c2ccccc2)CCN(CCc2ccccc2)CC1,Potency,[1],inactive
same,Potency,[2],inactive
same,Potency,[5],inactive
same,Potency,[7],inactive
same,Potency,[3],inactive
Clc1ccc(C(c2ccccc2Cl)C(Cl)(Cl)Cl)cc1 (stereo unspecified),Potency,[1],inactive
same,Potency,[2],inactive
same,Potency,[5],62.1 µM (active)
same,Potency,[7],inactive
same,Potency,[8],inactive
same,Potency,[3],43.9 µM (active)
CN(C)CCc1c[nH]c2cccc(O)c12,Potency,[1],inactive
same,Potency,[2],inactive
same,Potency,[5],inactive
same,Potency,[9],inactive
same,Potency,[8],inactive
ClC1=C(Cl)C2(Cl)C3C(Cl)C=CC3C1(Cl)C2(Cl)Cl (stereo unspecified),Potency,[1],inactive
same,Potency,[2],inactive
same,Potency,[3],43.6 µM (active)
COc1ccc(OC)c(CC(C)N)c1 (stereo unspecified),Potency,[1],inactive
same,Potency,[2],inactive
same,Potency,[5],inactive
same,Potency,[8],inactive
same,Potency,[3],inactive
CCOCn1c(-c2ccc(Cl)cc2)c(C#N)c(Br)c1C(F)(F)F,Potency,[1],30.9 µM (active)
same,Potency,[5],12.3 µM (active)
same,Potency,[7],27.5 µM (active)
same,Potency,[3],3.47 µM (active)
ClC1=C(Cl)C2(Cl)C3C(Cl)C(Cl)CC3C1(Cl)C2(Cl)Cl (stereo unspecified),Potency,[1],49 µM (active)
same,Potency,[5],48.8 µM (active) and 54.9 µM (active)
same,Potency,[7],61.6 µM (active)
same,Potency,[3],24.5 µM (active) and 17.4 µM (active)
ClC(Cl)=C(Cl)Cl,Potency,[1],inactive
same,Potency,[4],inactive
same,outcome,[6],inactive
same,Potency,[7],inactive
same,Potency,[8],inactive
same,Potency,[3],inactive
CC1(C)CN=C(NN=C(/C=C/c2ccc(C(F)(F)F)cc2)/C=C/c2ccc(C(F)(F)F)cc2)NC1,Potency,[1],6.92 µM (active)
same,Potency,[4],19.5 µM (active)
same,Potency,[5],11 µM (active)
same,Potency,[8],13.8 µM (active)
same,Potency,[3],6.92 µM (active)
CCOCCOC(C)=O,Potency,[1],inactive
same,Potency,[5],inactive
same,Potency,[7],inactive
CCN(CC)C(=S)[S-].CCN(CC)C(=S)[S-].[Zn+2],Potency,[1],0.433 µM (active)
same,Potency,[5],3.44 µM (active)
same,Potency,[7],6.86 µM (active)
same,Potency,[3],0.217 µM (active)
N#CSCSC#N,Potency,[1],44.6 µM (active) and 48.5 µM (active)
same,Potency,[5],inactive
same,outcome,[6],inactive
same,Potency,[9],inactive
same,Potency,[3],15.8 µM (active) and 17.2 µM (active)
COP(=S)(OC)Oc1cc(Cl)c(Br)cc1Cl,Potency,[1],inactive
same,Potency,[5],inactive
same,outcome,[6],inactive
same,Potency,[9],inactive
same,Potency,[8],inactive
same,Potency,[3],inactive
COc1cc(N)c(Cl)cc1C(=O)NC1CN2CCC1CC2 (stereo unspecified),Potency,[1],inactive
same,Potency,[5],inactive
same,Potency,[7],inactive
same,Potency,[3],inactive
Cc1cc(C(C)(C)c2cc(C)c(O)c(C)c2)cc(C)c1O,Potency,[1],42.2 µM (active)
same,Potency,[5],47.4 µM (active)
same,outcome,[6],inactive
CCCOCC(=Nc1ccc(Cl)cc1C(F)(F)F)n1ccnc1,Potency,[1],21.9 µM (active)
same,Potency,[5],17.4 µM (active)
same,Potency,[7],21.9 µM (active)
same,Potency,[9],34.6 µM (active)
same,Potency,[3],7.76 µM (active)
CCC[CH2][Sn]([CH2]CCC)([CH2]CCC)[O]C(=O)c1ccccc1,Potency,[1],1.38 µM (active)
same,Potency,[5],0.616 µM (active)
same,Potency,[7],2.45 µM (active)
same,Potency,[3],0.692 µM (active)
O=[N+]([O-])c1cc(C(F)(F)F)c(Cl)c([N+](=O)[O-])c1Cl,Potency,[1],7.76 µM (active)
same,Potency,[5],7.76 µM (active)
same,Potency,[7],38.9 µM (active)
same,Potency,[3],12.3 µM (active)
COc1cccc2c1C(=O)c1c(O)c3c(c(O)c1C2=O)C[C@@](O)(C(=O)CO)CC3OC1CC(N2CCOC(OC)C2)C(O)C(C)O1 (stereo partly specified),Potency,[1],inactive
same,Potency,[5],inactive
same,Potency,[7],inactive
same,Potency,[3],inactive
O=c1[nH]c2ccccc2n1C1CCN(CCCC(c2ccc(F)cc2)c2ccc(F)cc2)CC1,Potency,[1],21.9 µM (active) and 29.8 µM (active)
same,Potency,[5],21.9 µM (active)
same,outcome,[6],inactive
same,Potency,[3],21.9 µM (active)
